Shown is part of a subset that was picked to be rich in hits.
FBPA Giardia inh – qHTS Assay for Inhibitors of Fructose-1,6-bisphosphate Aldolase from Giardia Lamblia | A8B2U2 | Potency, µM (series often up to 59.6 µM), usual class: inhibitors | purified Giardia FBPA | 0.71% of 290,000 active; note: nearly all actives have a fitted effect of over 55% in size
Target sequence (A8B2U2 whole entry, looked up): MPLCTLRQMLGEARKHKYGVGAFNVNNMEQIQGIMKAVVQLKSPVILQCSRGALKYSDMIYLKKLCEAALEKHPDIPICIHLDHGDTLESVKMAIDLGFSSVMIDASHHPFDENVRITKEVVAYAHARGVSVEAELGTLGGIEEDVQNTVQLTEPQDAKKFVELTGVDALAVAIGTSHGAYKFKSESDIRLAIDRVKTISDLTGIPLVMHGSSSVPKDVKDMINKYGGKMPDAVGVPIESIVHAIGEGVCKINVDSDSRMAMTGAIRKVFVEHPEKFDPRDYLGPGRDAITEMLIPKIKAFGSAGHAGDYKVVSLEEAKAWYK
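Giardia FBPA (40 nM reagent) was preincubated 10 min at RT with compound (up to 57.5 uM final), then substrate plus GAPDH/TPI/NAD/arsenate coupling system with diaphorase/resazurin was added; resorufin fluorescence (525/598 nm) was read after 20 min.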
RE007 growth inh – qHTS Assay for Inhibitors of the HIV-1 protein Vpr; S. pombe RE007 Vpr strain, BacTiter-Glo ATP luminescence, 24 h; Potency, µM (titrated, usually from 92.2 µM), actives largely listed as inhibitors; 0.21% of 360,000 active; AID 651644, 2012; active = well fitted falling curve with a large enough effect; inconclusive = small, poorly fitted or top-dose-only effect; inactive = no such curve, though single readings can be large or run the other way; note: nearly all actives have a fitted effect of over 50% in size
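Fission yeast RE007 carrying one integrated HIV-1 vpr copy, seeded at OD 0.01 in PMG+AL medium with 23 nL pinned compound. Grown 24 h at 30 degrees; viability read by BacTiter-Glo luminescence after 5 min.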
LmPK inhibitor – qHTS Assay for Inhibitors of Leishmania Mexicana Pyruvate Kinase (LmPK); Potency, µM (top dose mostly 57.5 µM), actives largely listed as inhibitors; Q27686; AID 1721, 2009; purified LmPK, Kinase-Glo ATP luminescence, 1 h; 0.37% of 290,000 active
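In 50 mM imidazole pH 7.2 with 7 mM MgCl2, LmPK (0.1 nM) turned over PEP (0.5 mM) and ADP (0.1 mM) for 1 h at room temperature. Luciferase read-out of ATP.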
Cycloheximide cs – Cycloheximide Counterscreen for Small Molecule Inhibitors of Shiga Toxin; cell reporter, cycloheximide protein synthesis inhibition counterscreen; max response, %; 12% of 300,000 active; in the data active = max response mostly above about 13%, no sharp cut-off; inactive = mostly below about 14%; note: read at 38.3 µM for the half of the compounds with a filed dose
TbPYK inhibitor – qHTS of Trypanosoma Brucei Inhibitors. 0.12% of 410,000 active. Potency, µM (top dose mostly 76.8 µM), usual class: inhibitors. TbPYK enzyme, Kinase-Glo Plus ATP luminescence, 45 min; note: nearly all actives have a fitted effect of over 50% in size
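ADP (130 uM final) triggers the TbPYK reaction after compound addition; incubation is 45 min at room temperature. Kinase-Glo Plus is then added and luminescence imaged. Normalized data are fitted to concentration-effect curves.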
Shiga toxin inh – A qHTS for Small Molecule Inhibitors of Shiga Toxin; Vero cells, Shiga toxin protein synthesis inhibition reporter; inhibition, % at 38.7 µM; 9.2% of 290,000 active; in the data active = inhibition mostly above about 28%, no sharp cut-off; inactive = mostly below about 43%
A number is an active result; i = inactive; ? = inconclusive; nt = no result shown; [ ] = dose if it differs, or a comment. Unless noted, calls come from the whole dose curve; as a rule, active = well fitted curve in the direction sought with a large enough effect; inconclusive = small, poorly fitted or top-dose-only effect, or another doubt; inactive = no such curve, though single readings can be large; an effect the other way counts as inactive or inconclusive.

SMILES	FBPA Giardia inh	RE007 growth inh	LmPK inhibitor	Cycloheximide cs	TbPYK inhibitor	Shiga toxin inh
CC1=NN(c2ccccc2)C(=O)/C1=C/c1cc2cc(C)ccc2nc1N1CCCCC1	i	nt	i	23	nt	i
COc1ccccc1C(=O)N1CCN(C2CCN(Cc3ccccc3)CC2)CC1	i	i	i	43	i	i
Cc1nc2ccc(S(=O)(=O)N(C)CC(=O)Nc3cccc(C(F)(F)F)c3)cc2s1	nt	nt	nt	nt	i	nt
O=C(CCNS(=O)(=O)c1ccc2c(c1)CCN2C(=O)C1CC1)Nc1ccc(F)cc1F	nt	nt	nt	nt	i	nt
Cc1ccc(N=CC2=C(O)CC(c3ccco3)CC2=O)cc1 (configuration not stated)	i	?	i	21	i	i
COc1ccc(CCNS(=O)(=O)c2cc(-c3cc(C)no3)ccc2OC)cc1OC	nt	nt	nt	nt	i[15.4 µM]	nt
CC(C)OP(=O)(OC(C)C)C(Nc1ccccc1)c1ccc2c(c1)OCO2 (configuration not stated)	i	i	i	i	i	i
COc1cc(OC)c(OC)cc1CNCCSc1nnnn1-c1ccccc1	nt	nt	nt	nt	i	nt
CN(C)c1ccc(NC(=O)CN2CCN(CC(=O)Nc3ccc(F)cc3)CC2)cc1	i	i	i	19	i	i
O=C(Cc1ccccc1)Nc1ccccc1C(=O)O	i	i	i	35	i	76
COc1ccccc1OCCCC(=O)Nc1nccs1	i	i	i	51.7	i	89.3
Cc1cccc(-n2ncc(C(=O)N3CCN(C4CCCCC4)CC3)c2C2CCN(C(=O)OC(C)(C)C)CC2)c1	nt	nt	nt	nt	i[15.4 µM]	nt
CCCOc1ccc(-c2c(=O)n(OCC(=O)OCC)c3ccccc3[n+]2[O-])cc1	i	i	i	39	i	59
O=[N+]([O-])c1ccccc1CNCCc1ccc(F)cc1	i	i	i	40	i	68
COc1ccc(-c2cn[nH]c2C)cc1	i	i	i	i	i	i
COc1ccc(Nc2ccccc2N)cc1	i	i	i	i	i	44
COc1ccc(S(=O)(=O)Nc2ccccc2OC)cc1NC(=O)c1cc2ccccc2oc1=O	i	i	i	38	i	148
COc1ccccc1CNC(=O)CN1C(=O)CSc2ccc(S(=O)(=O)N3CCCCC3)cc21	nt	nt	nt	nt	i	nt
OC(c1ccc(F)c(F)c1)c1nc(-c2ccccc2)cs1 (configuration not stated)	nt	i	nt	nt	i	nt
COC(=O)Cc1csc(Nc2ccc(F)c(Cl)c2)n1	i	i	i	20.7	i	i
COc1cccc(CNC(=O)c2cccc(-n3c(C)nc4cccnc43)c2)c1OC	nt	nt	nt	nt	i[15.4 µM]	nt
Cc1ccc(-n2c(-c3ccncc3)n[nH]c2=S)cc1C	i	i	i	i	?	i
COc1ccc2nc(/N=C(\N)NC(=O)N3c4ccccc4Sc4ccccc43)nc(C)c2c1	i	i	i	i	i	i
Cc1cccc(Oc2nc3c(c(=O)n(C)c(=O)n3C)n2C)c1C	nt	nt	nt	nt	i	nt
COc1ccc2c(c1)O[C@@H](c1ccc3c(c1)OCO3)[C@H](OC(=O)NCCOc1ccccc1)C2=O	i	nt	nt	nt	nt	nt
SMILES	FBPA Giardia inh	RE007 growth inh	LmPK inhibitor	Cycloheximide cs	TbPYK inhibitor	Shiga toxin inh
Cc1ccc(NC(=O)CN2C(=O)COc3ccc(S(=O)(=O)N4CCCCC4)cc32)cc1N(C)C	nt	nt	nt	nt	i	nt
Cc1cc2oc(C(=O)Nc3sc4c(c3C(=O)NCc3ccco3)CCC4)cc(=O)c2cc1C	nt	nt	nt	nt	i	nt
CCCCC(=O)Nc1c(C(=O)N2CCN(c3ccccc3)CC2)oc2ccccc12	nt	nt	nt	nt	i	nt
COc1cccc2sc(Nc3nc(-c4ccccn4)cs3)nc12	i	nt	i	75	nt	105
O=C(NCCc1ccccc1)c1cc2ccccc2oc1=O	i	i	i	i	i	i
Cc1cc(NC(=O)CC2CCCC2)ccc1Br	i	?	i	26.3	i	62.5
COc1ccc(-n2c(=S)[nH]c3ccc(C)cc3c2=O)cc1	nt	i	nt	nt	i	nt
CC1CCN(C(=O)CSc2nc(-c3ccccc3)no2)CC1	nt	nt	nt	nt	i	nt
CCC(Oc1ccccc1)C(=O)N1CCN(Cc2cc(=O)n3nc(-c4cccc(C)c4)sc3n2)CC1 (configuration not stated)	nt	nt	nt	nt	i	nt
O=C(Cc1ccc(S(=O)(=O)N2CCOCC2)s1)Nc1nc2c(s1)CCCC2	16µM	i	i	i	i	i
COc1ccc(C2=Nn3c(nnc3-c3cccc(OC)c3OC)SC2)c(OC)c1	i	nt	nt	i	nt	i
Cc1ccc(C(C(=O)NCc2ccco2)N(C(=O)CNC(=O)c2cccs2)c2c(C)cc(C)cc2C)cc1 (configuration not stated)	i	i	i	29.0	i	i
COc1ccc(S(=O)(=O)n2oc(=O)cc2-c2ccccc2)cc1	i	i	i	i	i	i
O=C(Nc1nc2c(F)cccc2s1)c1ccco1	i	i	i	31	i	28
Nc1nnc(SCC(=O)Nc2cccc(S(=O)(=O)N3CCCCC3)c2)s1	nt	i	nt	nt	i	nt
COc1cc(NS(=O)(=O)c2cc(Br)cc3c2N(C(C)=O)C(C)C3)cc(OC)c1 (configuration not stated)	nt	nt	nt	nt	i	nt
O=C(CCCc1ccccc1)Nc1ccccc1[N+](=O)[O-]	i	i	i	37	?	27
CCc1ccc(CNC(=O)CN2C(=O)C3CCCCN3c3ccc(C(=O)N4CCCC4)cc32)cc1 (configuration not stated)	nt	nt	nt	nt	i	nt
COc1ccc(C(=O)NNC(=S)NC(=O)c2ccc(F)cc2)cc1Br	nt	i	nt	nt	i	nt
S=C(N=Nc1ccccc1)NNc1ccccc1	i	i	i	54	i	122
O=C(CSC(=S)N1CCSCC1)c1ccc(Cl)cc1	i	i	i	39	i	82
CC(CSC(=O)c1ccccc1)C(=O)N1C[C@@H](Sc2ccccc2)C[C@H]1C(=O)O (some centres not stated)	nt	nt	nt	nt	i	nt
COc1ccc(C(=O)COc2ncnc3cc(Cl)ccc23)cc1	i	i	i	i	i	i
C=CCn1c(=O)n(C2OC(CO)C(O)C2O)c2nc(N)[nH]c(=O)c21 (configuration not stated)	i	nt	nt	i	i	i
O=C(CCCc1ccccc1)Nc1cccnc1Cl	i	i	i	i	i	i
SMILES	FBPA Giardia inh	RE007 growth inh	LmPK inhibitor	Cycloheximide cs	TbPYK inhibitor	Shiga toxin inh
CCOc1ccc(OCc2ccc(C(=O)NCc3ccncc3)o2)cc1	i	i	i	17.0	i	i
O=C(Nc1cccc2cccnc12)OC(Cl)(Cl)Cl	nt	nt	nt	21.5	nt	i
Cc1ccc(-c2noc(-c3ccno3)n2)cc1	i	i	i	49	i	82
CCc1ccc(-n2c(=O)c3c(C)c(C)sc3n(CC(=O)NCc3ccc(C)cc3)c2=O)cc1	nt	nt	nt	nt	i	nt
Cc1ccc(NC(=O)CC2Oc3ccccc3NC2=O)cc1C (configuration not stated)	nt	nt	nt	nt	i	nt
Cc1ccc(C(=O)Nc2ccn(Cc3ccc(F)cc3)n2)o1	i	i	i	25	i	56
